From PubChem BioAssay
The list is not random: actives were taken first. Their share in the collection is about 3.4%.
Vif imaging = blocks HIV Vif function; HEK293T cells, Vif self-association by quenched fluorescence, imaging, 24 h; 340,000 tested, 0.35% active; AID 602346; inhibition, % at 7.49 µM; in the data active = inhibition above about 50%, passing the limit was not always enough
HSF-1 act = increases HSF-1 driven luciferase reporter signal | 300,000 tested, 1.7% active | activation, % at 9 µM | AID 504408 | NIH3T3-HGL HSF-1 luciferase reporter, MG132, 8 h; 100% = twice DMSO control signal;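 active = mean replicate activation of at least 50% with a set share of replicates each reaching 50%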
HSF1 inhib = HSF1 inhibition; activity change, negative = inhibition, % at 7.5 µM (by protocol); 300,000 tested, 0.77% active; NIH3T3-HGL HSE-luciferase, MG132-induced, luminescence 8 h; active compounds read low;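 active = more than half of replicate wells show activity change below -50%, luminescence cut by over half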;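 also: luciferase reports HSF-1 transcriptional activity via heat shock element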
esBAF inh = SWI/SNF esBAF complex inhibition | mouse ES cells, Bmi1-luciferase knock-in reporter, 24 h; 100% = twice the neutral-well signal | reporter increase, % at 12.5 µM | 350,000 tested, 2% active | AID 602393; in the data active = activation above about 40%;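 also: a rise in the Bmi1 reporter signal indicates esBAF inhibition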
Of the large screens only hits and unclear results are named; the others gave an inactive call.

c1ccc(CNc2nc(NCc3ccccc3)c3ccccc3n2)cc1	HSF1 inhib -59.8 (no result: esBAF inh)
CCN1CCN(c2cc(=O)n(-c3cc(Cl)ccc3C)c(=O)[nH]2)CC1	Vif imaging 58
COc1ccc(CN(C)C[C@@H]2Oc3ccc(NC(=O)CCCN(C)C)cc3C(=O)N([C@H](C)CO)C[C@H]2C)cc1	none (no result: Vif imaging, HSF-1 act, HSF1 inhib)
CCNC(=O)C[C@H]1CC[C@H]2[C@H](COc3ccc(NC(=O)Nc4ccc(C)cc4)cc3C(=O)N2C)O1	none (no result: Vif imaging, HSF-1 act, HSF1 inhib)
Cn1c(SCC(=O)NCc2ccccc2)nc2ccccc21	HSF1 inhib -73.4
CCOC(=O)c1c(C)c(C(=O)Nc2ccc3c(c2)OCO3)c(C)n1C	HSF-1 act 71
CCOC(=O)c1sc(NC(=O)c2ccco2)nc1-c1ccccc1	none (no result: Vif imaging)
O=C(NCC[C@H]1CC[C@H](NS(=O)(=O)Cc2ccccc2)[C@@H](CO)O1)C1CCC1	none (no result: Vif imaging, HSF-1 act, HSF1 inhib)
CN(C)S(=O)(=O)c1ccc(C(=O)OCCCN=C2NS(=O)(=O)c3ccccc32)cc1	HSF1 inhib -67
C[C@H]1CN([C@@H](C)CO)C(=O)Cc2cc(NS(=O)(=O)c3cccs3)ccc2O[C@H]1CN(C)C	none (no result: Vif imaging, HSF-1 act, HSF1 inhib)
Oc1ccc(F)cc1-c1cc(-c2ccc3c(c2)OCCO3)n[nH]1	HSF-1 act 105 (no result: esBAF inh)
CO[C@H](CN(C)C(=O)C1CCOCC1)[C@H](C)CN([C@H](C)CO)S(=O)(=O)c1ccccc1	none (no result: Vif imaging, HSF-1 act, HSF1 inhib)
Clc1cccc(Cl)c1/C=N\Nc1nccs1	HSF-1 act 142
CN(C)S(=O)(=O)c1cccc(C(=O)N2CCN(Cc3ccccc3)CC2)c1	none
Cc1ccc(S(=O)(=O)NCCC(=O)N2CCN(S(=O)(=O)c3cccc(F)c3)CC2)cc1C	none (no result: esBAF inh)
OCC1OC(n2ccc3c(SCc4ccccc4)ncnc32)C(O)C1O (centres undefined)	esBAF inh 87.7 (no result: HSF-1 act, HSF1 inhib)
CCN1[C@@H]2c3ccc(-c4ccc(F)cc4)c(=O)n3C[C@@H]2[C@@H](CO)[C@@H]1C(=O)NCCc1cn(C)cn1	none (no result: Vif imaging, HSF-1 act, HSF1 inhib)
C[C@H](CO)N1C[C@H](C)[C@H](CN(C)Cc2ccc(-c3ccccc3)cc2)Oc2ccc(NC(=O)Cn3cnnn3)cc2CC1=O	none (no result: Vif imaging, HSF-1 act, HSF1 inhib)
CC1=NC(C(F)(F)F)(C(F)(F)F)C2=C(CC(C)(C)CC2=O)N1Cc1ccco1	none
O=[N+]([O-])c1ccccc1/C=N\Nc1nccs1	HSF-1 act 78
CCCn1c(O)c(C=Nc2ccccc2)sc1=S	esBAF inh 80.6
O=C(C[C@H]1CC[C@@H]2[C@H](COC[C@H](O)CN2C(=O)Nc2ccc(Cl)cc2)O1)N1CCCCC1	none (no result: Vif imaging, HSF-1 act, HSF1 inhib)
Cc1cc(C)n2nc(N)c(N=Nc3cccc(Cl)c3)c2n1	HSF-1 act 55.9 (no result: esBAF inh)
C/C(=N/NC(=O)CCc1ccccc1)c1ccc2c(c1)OCO2	none
O=C1C(Cl)=C(Nc2ccccc2O)C(=O)N1CCc1ccccc1	esBAF inh 62
O=C(c1cc(COc2ccc(F)cc2Cl)on1)N1CC2C[C@@H]3CC1C[C@H](C2)C3	esBAF inh 59
C[C@H](CO)N1C[C@H](C)[C@H](CN(C)Cc2ccc3c(c2)OCO3)Oc2ccc(NC(=O)NC3CCCCC3)cc2CC1=O	none (no result: Vif imaging, HSF-1 act, HSF1 inhib)
CC(=O)Nc1cc2c(cc1Cl)-c1ccccc1C2	esBAF inh 51.8 (no result: HSF-1 act, HSF1 inhib)
CO[C@@H]1CN(C)C(=O)c2ccc(NC(=O)C3CCC3)cc2OC[C@@H](C)N(Cc2ccc(F)cc2)C[C@H]1C	none (no result: Vif imaging, HSF-1 act, HSF1 inhib)
O=C1C(=C2SCCCS2)CC/C1=C\c1ccc(F)cc1	HSF1 inhib -75
CC(C)OC(=O)N(C)C[C@H]1OCc2cn(nn2)CCCC(=O)N([C@H](C)CO)C[C@H]1C	none (no result: Vif imaging, HSF-1 act, HSF1 inhib)
O=[N+]([O-])c1ccc(N/N=C/c2c[nH]c3ccccc23)cc1	HSF-1 act 155.4 (no result: Vif imaging)
Cc1cccc(C(=O)NCCC(=O)NCc2ccccc2Cl)c1	Vif imaging 53.6 (no result: HSF-1 act, HSF1 inhib)
O=C1N=c2ccccc2=C1c1sc(Nc2cccc(O)c2)nc1O	esBAF inh 50.9
Cc1ccc([N+](=O)[O-])cc1-c1ccc(/C=C(\C#N)c2[nH]nc(N)c2C#N)o1	esBAF inh 83 (no result: HSF-1 act, HSF1 inhib)
C[C@H](NC(=O)[C@@H]1CSC2c3ccccc3C(=O)N21)C(=O)NCCc1ccccc1 (some centres undefined)	HSF-1 act 70.2
Cc1ccc(Cl)cc1N1CCN(C(c2cccnc2)c2nnnn2C2CCCCC2)CC1 (centres undefined)	Vif imaging 70.9
O=C(CSc1nnc(-c2ccccn2)o1)Nc1cccc(Cl)c1	esBAF inh 65
O=S(=O)(N[C@H]1CC[C@H](CCn2cc(C3(O)CCCC3)nn2)O[C@@H]1CO)c1ccc(F)cc1	none (no result: Vif imaging, HSF-1 act, HSF1 inhib)
O=C(c1ccc2ncsc2c1)N1CCN(c2cccc(C(F)(F)F)c2)CC1	esBAF inh 46.0 (no result: HSF-1 act, HSF1 inhib)
Cc1ccc(C(=O)NC2=NCCS2)cc1	none (no result: Vif imaging, esBAF inh)
